# Records with an inconclusive call do not appear. The source made the active and inactive calls.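 Rule for the calls, unless noted: active = normalized viability below 100% at a tested concentration; inactive = the rest.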
# Experiments:
# [1] = growth inhibition of DIPG glioma cells, dose response, cell-based, SU-DIPG-XVII, MIPE5.0, CellTiter-Glo, qHTS (AID 1347060; cut-off not given, nearly all actives have AC50 up to about 26 µM;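 for AC50: cells exposed to compound for 48 hours before viability readout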); settings: SU-DIPG-XVII viability, CellTiter-Glo ATP luminescence
# [2] = growth inhibition of DIPG glioma cells, dose response, cell-based, SU-DIPG-XIII, MIPE4.0, CellTiter-Glo, qHTS (AID 1347061; cut-off not given, nearly all actives have AC50 up to about 37 µM;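 note: cells exposed to compound for 48 hours before readout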); settings: SU-DIPG-XIII viability, CellTiter-Glo ATP luminescence
# [3] = growth inhibition of DIPG glioma cells, dose response, cell-based, SU-DIPG-IV, MIPE4.0, CellTiter-Glo, qHTS (AID 1347063; cut-off not given, nearly all actives have AC50 up to about 30 µM;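 note: compound exposure lasted 48 hours before the viability readout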); settings: SU-DIPG-IV viability, CellTiter-Glo ATP luminescence
# [4] = growth inhibition of DIPG glioma cells, dose response, cell-based, SU-DIPG-XIII, MIPE5.0, CellTiter-Glo, qHTS (AID 1347064; cut-off not given, nearly all actives have AC50 up to about 23 µM;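 for AC50: cells exposed to compound for 48 hours before the viability read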); settings: SU-DIPG-XIII viability, CellTiter-Glo ATP luminescence
# [5] = viability loss in pontine glioma line – cell-based, SU-DIPG-XXV, MIPE5.0, CellTiter-Glo, qHTS, dose response (AID 1347065; cut-off not given, nearly all actives have AC50 up to about 26 µM;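 note: cells exposed to compound for 48 hours before ATP readout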); settings: CellTiter-Glo ATP luminescence
# [6] = SU-DIPG-XXV glioma cell viability, MIPE5.0 library, qHTS (AID 1347068; cut-off not given, nearly all actives have IC50 up to about 30 µM;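 for IC50: cells exposed to compound for 48 hours before viability readout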)
# [7] = sensitizers of A549 cells to miR-34 induction, primary screen, imaging, A549 dox-inducible miR-34, nuclei and caspase counts (AID 1347080;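 active = compounds whose cell count with miR-34 switched on is under 0.7 times the count with it off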); settings: A549 miR-34 inducible, Hoechst nuclei count, 48 h
# [8] = modifiers of HSF1 nuclear foci, imaging, Selleck Cancer Library (AID 1347162; in the data active = plate-normalised HSF1 focus index below about 0.46); settings: human cells, at 10 µM; SSMD: measured here: HSF1 foci SSMD mean; cell count: measured here: cell number; plate-normalised HSF1 focus index: stronger effect = lower value
# [9] = survival rescue of mitochondrial mutant cells in low glucose, primary screen, MELAS cybrids, Rieske KO mouse fibroblasts, CellTiter-Glo (AID 1508586;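 active = mean z-score across replicates of 1.96 or higher in either the MELAS or the Rieske mutant cell line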;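 note: z relative to plate mean and SD of compound and empty wells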)
# [10] = growth inhibition of DIPG glioma cells, dose response, cell-based, JHH-DIPG-1, MIPE4.0, CellTiter-Glo, qHTS (AID 1347062; cut-off not given, nearly all actives have AC50 up to about 27 µM;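 for AC50: cells exposed to compound for two days before readout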); settings: JHH-DIPG-1 viability, CellTiter-Glo ATP luminescence
# [11] = SU-DIPG-VI glioma cell viability, MIPE4.0 library, CellTiter-Glo luminescence, qHTS (AID 1347066; cut-off not given, nearly all actives have AC50 up to about 30 µM;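 note: cells exposed to compound for 48 hours before readout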); settings: CellTiter-Glo ATP luminescence
# [12] = JHH-DIPG-1 glioma cell viability, MIPE5.0 library, CellTiter-Glo luminescence, qHTS (AID 1347067; cut-off not given, nearly all actives have AC50 up to about 26 µM;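 note: cells exposed to compound for 48 hours before readout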); settings: JHH-DIPG-1 glioma viability, CellTiter-Glo ATP luminescence
# [13] = ovarian cancer cell viability with rucaparib, profiling panel, oncology-focused library, rucaparib conditional (AID 1508598); settings: patient-derived ovarian cancer cells, CellTiter-Glo viability, 144 h, stronger effect = lower value
# [14] = stronger effect = lower value, cell number ratio, induced over uninduced
# [15] = measured here: relative caspase fold change +Dox/-Dox
# [16] = measured here: total cells with miR-34 induction, stronger effect = lower value
# [17] = measured here: total cells without miR-34 induction
# [18] = MELAS cybrid survival, CellTiter-Glo 48 h, stronger effect = higher value
# [19] = Rieske KO mouse fibroblast survival, CellTiter-Glo 72 h
smiles,measurement,setting,value
COc1cc(Nc2ncc(F)c(Nc3ccc4c(n3)N(COP(=O)(O)O)C(=O)C(C)(C)O4)n2)cc(OC)c1OC,AC50,[1],1.05 µM (active)
same,AC50,[2],1.87 µM (active)
same,AC50,[3],3.32 µM (active)
same,AC50,[4],3.72 µM (active)
same,AC50,[5],3.72 µM (active)
same,IC50,[6],4.68 µM (active)
same,fold change,[7]; [14],0.857 (inactive)
same,fold change,[7]; [15],0.912
same,cell count,[7]; [16],1024
same,cell count,[7]; [17],1190
same,SSMD,[8],-2.78
same,cell count,[8],7320
same,plate-normalised HSF1 focus index,[8],0.825 (inactive)
same,z-score,[9]; [18],-0.637 (inactive)
same,z-score,[9]; [19],-0.181
O=C(c1ccc(F)cc1)N1CCC[C@H](c2nc(-c3ccc(F)cc3)no2)C1,outcome,[1],inactive
same,outcome,[10],inactive
same,outcome,[3],inactive
same,outcome,[4],inactive
same,outcome,[5],inactive
same,outcome,[11],inactive
same,outcome,[12],inactive
same,outcome,[6],inactive
C[C@H](NC(=O)/C(C#N)=C/c1cccc(Br)n1)c1ccccc1,AC50,[1],7.42 µM (active)
same,AC50,[10],9.35 µM (active)
same,AC50,[3],7.43 µM (active)
same,AC50,[4],7.42 µM (active)
same,AC50,[5],3.72 µM (active)
same,AC50,[11],14.8 µM (active)
same,AC50,[12],9.34 µM (active)
NS(=O)(=O)c1cccc2c1C(=O)c1cccc(O)c1C2=O,AC50,[1],2.35 µM (active)
same,AC50,[10],1.18 µM (active)
same,AC50,[3],0.332 µM (active)
same,AC50,[4],1.18 µM (active)
same,AC50,[5],1.86 µM (active)
same,AC50,[11],0.526 µM (active)
same,AC50,[12],2.09 µM (active)
same,IC50,[6],9.34 µM (active)
CN1CCN(CCOc2cc(OC3CCOCC3)c3c(Nc4c(Cl)ccc5c4OCO5)ncnc3c2)CC1,outcome,[1],inactive
same,outcome,[2],inactive
same,outcome,[5],inactive
same,outcome,[12],inactive
same,outcome,[6],inactive
same,fold change,[7]; [14],0.876 (inactive)
same,fold change,[7]; [15],1
same,cell count,[7]; [16],1170
same,cell count,[7]; [17],1330
same,SSMD,[8],-0.947
same,cell count,[8],7430
same,plate-normalised HSF1 focus index,[8],0.94 (inactive)
same,z-score,[9]; [18],0.931 (inactive)
same,z-score,[9]; [19],-0.384
same,viability,"[13]; at 0.000305 µM, OCI-C5x cells, with rucaparib 10 µM, 100% = cells with rucaparib alone",98.7% (active)
same,viability,"[13]; at 0.000305 µM, OCI-C5x cells, without rucaparib",98.5% (active)
same,viability,"[13]; at 0.000305 µM, OCI-P5x cells, with rucaparib 20 µM, 100% = cells with rucaparib alone",98.8% (active)
same,viability,"[13]; at 0.000305 µM, OCI-P5x cells, without rucaparib",104% (inactive)
same,viability,"[13]; at 0.00122 µM, OCI-C5x cells, with rucaparib 10 µM, 100% = cells with rucaparib alone",107% (inactive)
same,viability,"[13]; at 0.00122 µM, OCI-C5x cells, without rucaparib",98.2% (active)
same,viability,"[13]; at 0.00122 µM, OCI-P5x cells, with rucaparib 20 µM, 100% = cells with rucaparib alone",102% (inactive)
same,viability,"[13]; at 0.00122 µM, OCI-P5x cells, without rucaparib",90.6% (active)
same,viability,"[13]; at 0.00488 µM, OCI-C5x cells, with rucaparib 10 µM, 100% = cells with rucaparib alone",97.5% (active)
same,viability,"[13]; at 0.00488 µM, OCI-C5x cells, without rucaparib",94.4% (active)
same,viability,"[13]; at 0.00488 µM, OCI-P5x cells, with rucaparib 20 µM, 100% = cells with rucaparib alone",102% (inactive)
same,viability,"[13]; at 0.00488 µM, OCI-P5x cells, without rucaparib",91.3% (active)
same,viability,"[13]; at 0.0195 µM, OCI-C5x cells, with rucaparib 10 µM, 100% = cells with rucaparib alone",107% (inactive)
same,viability,"[13]; at 0.0195 µM, OCI-C5x cells, without rucaparib",94.6% (active)
same,viability,"[13]; at 0.0195 µM, OCI-P5x cells, with rucaparib 20 µM, 100% = cells with rucaparib alone",96.6% (active)
same,viability,"[13]; at 0.0195 µM, OCI-P5x cells, without rucaparib",89% (active)
same,viability,"[13]; at 0.0781 µM, OCI-C5x cells, with rucaparib 10 µM, 100% = cells with rucaparib alone",105% (inactive)
same,viability,"[13]; at 0.0781 µM, OCI-C5x cells, without rucaparib",94.2% (active)
same,viability,"[13]; at 0.0781 µM, OCI-P5x cells, with rucaparib 20 µM, 100% = cells with rucaparib alone",82.4% (active)
same,viability,"[13]; at 0.0781 µM, OCI-P5x cells, without rucaparib",83% (active)
same,viability,"[13]; at 0.313 µM, OCI-C5x cells, with rucaparib 10 µM, 100% = cells with rucaparib alone",104% (inactive)
same,viability,"[13]; at 0.313 µM, OCI-C5x cells, without rucaparib",95.8% (active)
same,viability,"[13]; at 0.313 µM, OCI-P5x cells, with rucaparib 20 µM, 100% = cells with rucaparib alone",69% (active)
same,viability,"[13]; at 0.313 µM, OCI-P5x cells, without rucaparib",72.2% (active)
same,viability,"[13]; at 1.25 µM, OCI-C5x cells, with rucaparib 10 µM, 100% = cells with rucaparib alone",91.7% (active)
same,viability,"[13]; at 1.25 µM, OCI-C5x cells, without rucaparib",87.9% (active)
same,viability,"[13]; at 1.25 µM, OCI-P5x cells, with rucaparib 20 µM, 100% = cells with rucaparib alone",58.9% (active)
same,viability,"[13]; at 1.25 µM, OCI-P5x cells, without rucaparib",64.4% (active)
same,viability,"[13]; at 5 µM, OCI-C5x cells, with rucaparib 10 µM, 100% = cells with rucaparib alone",32.8% (active)
same,viability,"[13]; at 5 µM, OCI-C5x cells, without rucaparib",53.2% (active)
same,viability,"[13]; at 5 µM, OCI-P5x cells, with rucaparib 20 µM, 100% = cells with rucaparib alone",5.51% (active)
same,viability,"[13]; at 5 µM, OCI-P5x cells, without rucaparib",52.2% (active)

# Reference: PubChem BioAssay
